PME-1 primary: blocks human protein phosphatase methylesterase 1 | AID 2130 | hit rate 0.53% among 320,000 | Q9Y570 | recombinant PME-1, FP-Rh probe fluorescence polarization | inhibition, % at 5.9 µM;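 active = inhibition above the campaign mean of all compounds plus 3 SD, cut at about 26% in these data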;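 also: competitive labeling of PME-1 active site by serine hydrolase directed probe; 0% = PME-1 with DMSO and 100% = wells lacking PME-1 enzyme; inhibitors block probe labeling so polarization falls and inhibition rises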
GSTO1 inh: GSTO1 inhibition, counter-screen for RBBP9 inhibitors; inhibition, % at 5.96 µM; P78417; recombinant GSTO1, activity-based probe fluorescence polarization; AID 1974; hit rate 1.1% among 300,000;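 active = inhibition above the campaign mean inhibition plus 3 SD, cut at about 35% in these data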;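 also: 0% = GSTO1-1 with DMSO and 100% = wells lacking GSTO1-1 enzyme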
pPAFAH inh: pPAFAH (human) enzyme inhibition; recombinant pPAFAH, FP-rhodamine probe fluorescence polarization; Q13093; inhibition, % at 3.39 µM; hit rate 1.5% among 330,000; AID 463082;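 active = inhibition above the mean inhibition across the screen plus 3 SD, cut at about 25% in these data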;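 also: inhibitors block binding of the rhodamine activity-based probe so polarization drops; 0% = enzyme with DMSO and 100% = wells lacking pPAFAH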
PAD4 inh: blocks human protein arginine deiminase 4; recombinant PAD4, RCA probe fluorescence polarization; inhibition, % at 6.36 µM; hit rate 0.41% among 330,000; Q9UM07; AID 485272;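 active = percent inhibition above a cutoff equal to the mean of all tested compounds plus 3 SD, cut at about 15% in these data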;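 also: 0% = PAD4 with RCA probe and DMSO and 100% = probe without PAD4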
Target sequence (Q9UM07 whole entry, looked up): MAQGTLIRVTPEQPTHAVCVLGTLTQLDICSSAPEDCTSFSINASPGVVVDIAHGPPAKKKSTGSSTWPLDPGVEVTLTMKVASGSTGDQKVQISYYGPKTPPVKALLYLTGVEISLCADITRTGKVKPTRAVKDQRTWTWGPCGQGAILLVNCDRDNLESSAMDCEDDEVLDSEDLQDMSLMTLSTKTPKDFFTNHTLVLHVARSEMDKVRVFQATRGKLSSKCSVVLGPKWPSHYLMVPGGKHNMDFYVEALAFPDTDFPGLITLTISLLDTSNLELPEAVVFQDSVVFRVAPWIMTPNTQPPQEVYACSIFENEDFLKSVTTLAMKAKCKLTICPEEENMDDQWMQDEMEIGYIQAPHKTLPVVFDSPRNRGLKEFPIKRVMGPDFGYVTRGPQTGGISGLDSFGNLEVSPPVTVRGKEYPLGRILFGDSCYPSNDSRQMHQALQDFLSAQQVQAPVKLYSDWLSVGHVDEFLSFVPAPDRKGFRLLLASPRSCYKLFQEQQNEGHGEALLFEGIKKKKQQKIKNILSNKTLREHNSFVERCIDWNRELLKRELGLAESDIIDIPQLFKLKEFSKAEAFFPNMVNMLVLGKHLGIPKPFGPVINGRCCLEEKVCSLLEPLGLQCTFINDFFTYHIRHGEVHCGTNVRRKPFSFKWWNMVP
Fam108B inh: Fam108B inhibition, counter-screen for RBBP9 inhibitors. inhibition, % at 9.51 µM. AID 1947. hit rate 0.33% among 300,000. recombinant Fam108B, FP-Rh probe fluorescence polarization;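 active = inhibition above the screen mean inhibition plus 3 SD, computed separately per campaign, cut at about 18% in these data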;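 also: inhibitors lower polarization as less probe binds the enzyme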
Fam108b inh conf: Fam108b (mouse) hydrolase inhibition, confirmation assay; shares compounds with Fam108B inh; recombinant Fam108b, FP-Rh probe fluorescence polarization; inhibition, % at 9.51 µM; hit rate 44% among 930; AID 1978;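 active = inhibition above a limit from the primary screen, the mean over all compounds plus 3 SD, cut at about 19% in these data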;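 also: 0% = median of active Fam108b wells and 100% = catalytically dead S170A mutant; inhibitors free the probe so polarization falls as inhibition rises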
Fam108b inh: mouse ABHD17B inhibition; AID 588649; inhibition, % at 20 µM; hit rate 44% among 260; recombinant Fam108b, gel-based ABPP, fluorophosphonate probe; shares compounds with Fam108B inh; in the data active = inhibition above about 40%
* marks the source's active call; other numbers are inactive results; nt = not tested or not shown. The list is not random: actives were taken first. Their share in the collection is about 2.3%.

SMILES	PME-1 primary	GSTO1 inh	pPAFAH inh	PAD4 inh	Fam108B inh	Fam108b inh conf	others
Cc1cc2c(N=O)c(NO)ccc2[nH]1	49*	22	10	-5	33*	10
O=C(C[C@@H]1C/C=C\C[C@@H](Cc2ccc(F)cc2)C(=O)OCCNC1=O)N[C@H](CO)Cc1ccccc1	nt	nt	3	2	nt	nt
Fc1ccccc1NC(=S)NCc1ccc2c(c1)OCO2	1	-2	1	-1	-1	nt
Cc1ccc(S(=O)(=O)N(C)C)cc1NC(=O)CCc1c[nH]c2ccccc12	5	-3	-1	-2	-3	nt
CCOc1cc(C(c2c(C)[nH][nH]c2=O)c2c(C)[nH][nH]c2=O)ccc1OS(=O)(=O)c1ccc(C)cc1	1	-19	0	-7	4	nt
Cc1ccc(C)c(N2C(=N)S/C(=C\c3ccc(-c4ccccc4C(=O)O)o3)C2=O)c1	6	-43	22	-14	5	nt
CCC1CCCCN1S(=O)(=O)c1ccc2c(c1)CCN2C(=O)C1CCC1 (centres undefined)	3	8	1	-4	-2	nt
Cc1cccc(NC(=O)/C(C#N)=C/c2cccc([N+](=O)[O-])c2)n1	3	30	4	2	25*	21*
CSc1nc(N)c(NC(=O)c2ccc(Br)o2)c(=O)[nH]1	5	6	-5	-2	2	nt
CCc1ccc(S(=O)(=O)N=C2C=C(Sc3ncn[nH]3)C(=O)c3ccccc32)cc1	nt	nt	nt	nt	nt	nt	Fam108b inh=60*
CC(C)CNC(=O)c1cccc(NC(=O)Cc2ccc(Cl)cc2)c1	-4	2	4	-4	0	nt
O=C(c1cc([N+](=O)[O-])ccc1N1CCCCC1)N1CCCCC1	1	9	2	-5	38*	-10
COc1ccc(-c2csc3nc(-c4ccccc4F)oc(=O)c23)cc1	12	-49	-1	-2	50*	36*	Fam108b inh=60*
O=C(N/N=C/c1ccc(O)cc1O)c1ccc(CN2C(=O)c3cccc4cccc2c34)cc1	-36	-48	30*	-8	38*	28*
CC(=O)NCCn1ccc2ccccc21	-6	11	-3	-3	22*	5
O=S(=O)(c1c(F)cccc1F)N1CCN(C(=S)NCc2ccc3c(c2)OCO3)CC1	8	18	-1	1	25*	17
COc1cccc(C=NNC(=O)c2[nH]c(C)c(C(=O)NN=Cc3cccc(OC)c3O)c2C)c1O	nt	nt	nt	nt	nt	nt	Fam108b inh=95*
CCOC(=O)NC1c2ccccc2Oc2ccccc21	-6	12	-6	-2	3	nt
Cc1cccc2c(N=O)c(O)[nH]c12	53*	-5	31*	-9	27*	24*
COc1ccc(C2C3=C(CCCC3=O)NC3=C2C(=O)c2ccccc23)cc1 (centres undefined)	10	2	13	-3	20*	26*
CCN(CC)S(=O)(=O)c1ccc(N/N=C/c2ccc(O)cc2O)nc1	48*	3	3	2	22*	6
O=[N+]([O-])c1ccc(N/N=C/c2ccccc2O)cc1	45*	-14	9	-3	47*	30*
N#Cc1ccc(NC(=O)Cn2cnc(S(=O)(=O)N3CCCC3)c2)cc1	5	2	-2	1	2	nt
CCN(CC)CCCCCCCCOC(=O)c1cc(OC)c(OC)c(OC)c1	-1	1	5	1	2	nt
O=C(COC(=O)CNC(=O)c1ccc(Cl)cc1)Nc1cccc(S(=O)(=O)N2CCCC2)c1	-2	-3	4	-6	64*	-5
SMILES	PME-1 primary	GSTO1 inh	pPAFAH inh	PAD4 inh	Fam108B inh	Fam108b inh conf	others
Cc1nc(SCCc2nc3ccccc3[nH]2)c2oc3ccccc3c2n1	nt	nt	4	-2	nt	nt
O=C(Nc1cc(S(=O)(=O)N2CCCC2)ccc1Cl)c1cc(F)c(F)c(F)c1F	nt	nt	5	-1	nt	nt
CCOc1ccc2[nH]c(C(=O)N/N=C/c3cc(OC)c(OC)c(OC)c3)cc2c1	16	2	12	-5	29*	-6
O=C(CN(C(=O)CCC(=O)Nc1ccccn1)c1cccc(F)c1)NCc1ccco1	1	6	4	3	6	nt
CC(C)(C)C1CCC(C(=O)Nc2ccc(N3CCOCC3)cc2N2CCOCC2)CC1 (centres undefined)	-3	nt	2	2	nt	nt
COc1ccc(OC)c2[nH]c(C(=O)N/N=C/c3ccccc3O)cc12	60*	-22	19	-3	53*	21*
CC(=O)Nc1ccc(NC2=CC(=NS(=O)(=O)c3cccs3)c3ccccc3C2=O)cc1	nt	nt	nt	nt	nt	nt	Fam108b inh=20
CC1(OC(=O)C2CCCC2)C(=O)C=C2C=C3CCCN3C=C2C1=O (centres undefined)	7	21	15	-2	4	nt
Cc1cc(NC(=O)CS(=O)(=O)c2ccc(Cl)cc2)no1	3	5	1	-1	2	nt
CN(c1ccccc1)S(=O)(=O)c1ccc(NC(=O)c2ccc(-c3ccccc3)cc2)cc1	64*	-23	12	0	45*	80*	Fam108b inh=95*
CCN(CC(=O)Nc1c(C(=O)OC)[nH]c2ccc(Cl)cc12)c1ccc2c(c1)OCO2	40*	11	14	-1	21*	8
O=C(COC(=O)c1cc([N+](=O)[O-])ccc1NCCO)Nc1cccnc1Cl	nt	nt	-1	3	nt	nt
COc1ccc(/C=N/NC(=O)c2cc3c(OC)ccc(OC)c3[nH]2)cc1O	40*	4	24	-3	30*	17
CN1CCC(=O)N(CCSc2ccccc2)CC1	2	4	16	1	-1	nt
COc1cccc(N2CCN(S(=O)(=O)c3ccc4nc(-c5ccccc5)[nH]c4c3)CC2)c1	13	-4	-2	-1	21*	-12
Cc1ccc2nc(-c3ccccc3)cc(C(=O)N3CCN(S(=O)(=O)c4c(C)noc4C)CC3)c2c1	0	nt	-6	-1	nt	nt
COc1cc(/C=N/NC(=O)CCn2c3ccccc3c3ccccc32)ccc1O	13	-1	14	-4	24*	2
Cc1noc(C)c1COC(=O)CNC(=O)c1ccc(Cl)cc1	2	10	4	-1	2	nt
Cc1ccc(C)c(-n2c3nc(=O)[nH]c(=O)c-3cc3cc([N+](=O)[O-])ccc32)c1	36*	-10	19	3	26*	35*	Fam108b inh=70*
COCCn1c(N)c(N(Cc2ccccc2)C(=O)COc2ccccc2F)c(=O)[nH]c1=O	-4	nt	3	0	nt	nt
C=CCSc1nnc2c(n1)OC(C)=Nc1ccc(Br)cc1-2	-5	-1	-1	0	6	nt
O=C(Cn1cnc(S(=O)(=O)N2CCCC2)c1)Nc1cccc(F)c1	2	0	7	0	-2	nt
CCOc1ccc(-c2c(C(=O)N/N=C/c3c[nH]c4ccccc34)nnn2-c2nonc2N)cc1	21	-2	1	-2	19*	-4
Cc1cc(NS(=O)(=O)c2ccc(Nc3nc(-c4ccc(O)cc4)cs3)cc2)no1	3	14	22	4	26*	-70
c1cc2c3c(cccc3c1)NC1(CCC3(CC1)Nc1cccc4cccc(c14)N3)N2	47*	28	3	-13	36*	7

Source: PubChem
